This is an account of results in PubChem BioAssay.

SMILES strings stand for the structures. Activity calls are given as the source filed them. Unless noted, how the calls were made is not given here.

Experiment [1] has as its system XIP peptide (Xip251-270) binding. Put plainly: XIP fragment 251-270 binding compounds – biochemical, small-molecule microarray, fluorescence 635/667 nm, 0.1 µg/mL protein, primary screen (AID 1182). The settings on record: fluorescent protein binding, 635 nm, higher = more signal, called active from +8 up or from −8 down.
For experiment [2], the system named is XIP peptide (Xip251-270). Put plainly: compounds binding XIP fragment 251-270 – biochemical, small-molecule microarray, fluorescence 635/667 nm, 0.5 µg/mL protein, primary screen (AID 1183). The settings on record: fluorescence 635 nm, higher = more signal.
A short description of experiment [3]: blood-stage malaria parasite viability loss – strain 3D7, DAPI fluorescence, 100 nL, primary screen (AID 1184).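 Further: parasites grown inside human red blood cells in medium with human serum.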 Conditions: P. falciparum 3D7 growth, 3 d, higher = more signal.
The target of experiment [4] is Homeobox protein Hox-A13 (Mus musculus) (UniProt Q62424). Put plainly: disruptors of Hoxa13 oligonucleotide interaction – biochemical, fluorescence polarization, labeled oligonucleotide, primary screen (AID 1185). Conditions: Hoxa13:DNA binding, 15 min, higher = more signal, called active from +8 up or from −8 down. (In general: Fluorescence polarisation rises when a labelled molecule tumbles more slowly, as on binding a larger partner.)
Homeobox protein Hox-A13 (Mus musculus), sequence (Q62424 whole entry, looked up): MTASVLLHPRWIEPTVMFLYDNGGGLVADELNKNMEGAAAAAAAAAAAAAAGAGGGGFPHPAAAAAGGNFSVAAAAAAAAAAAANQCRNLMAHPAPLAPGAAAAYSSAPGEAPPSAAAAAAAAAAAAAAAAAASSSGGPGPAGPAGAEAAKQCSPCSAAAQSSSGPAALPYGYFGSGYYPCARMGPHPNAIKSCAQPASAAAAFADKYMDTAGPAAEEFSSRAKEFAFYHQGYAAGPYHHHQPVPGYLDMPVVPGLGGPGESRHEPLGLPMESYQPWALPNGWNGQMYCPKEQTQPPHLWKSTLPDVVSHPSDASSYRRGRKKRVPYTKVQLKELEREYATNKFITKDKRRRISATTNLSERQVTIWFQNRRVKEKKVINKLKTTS

Experiment [5] in a line: blockers of DNA damage checkpoint Chk1 activation – imaging, HeLa, hydroxyurea, phospho-Chk1 antibody, percent positive cells, primary screen (AID 1186). The settings on record: hydroxyurea-induced phospho-Chk1 immunofluorescence imaging, higher = more signal.
Experiment [6] in a line: blockers of DNA damage checkpoint Chk1 activation – imaging, HeLa, hydroxyurea, phospho-Chk1 nuclear intensity, primary screen (AID 1187). Conditions: hydroxyurea-induced phospho-Chk1 immunofluorescence imaging, higher = more signal.

With `COC(=O)C(CC#Cc1ccc2c(c1)[C@]1(C(=O)N2)[C@H](c2ccc(O)cc2)N2[C@H](c3ccccc3)[C@H](c3ccccc3)OC(=O)[C@H]2[C@@H]1C(=O)O)C(=O)OC`, the composite z-score in experiment [1] is -0.173 (inactive); in experiment [2], 0.665. For the same molecule, the z-score in experiment [3] was -0.102; in experiment [4], -6.45 (inactive); in experiment [5], 0.223 (inactive); in experiment [6], -0.31 (inactive).

Take `C=CC[C@@]1(C(=O)NCCN2CCOCC2)N=C(c2ccc(OCCCO)cc2)O[C@@H]1c1ccccc1`: the composite z-score is 0.202 (inactive) in experiment [1] and 0.638 in experiment [2]. The z-score in experiment [3] is -0.825; in experiment [4], -6.6 (inactive); in experiment [5], 0.426 (inactive); in experiment [6] it was 0.0737 (inactive).

For `COc1ccc(CCNC(=O)[C@@H]2c3ccccc3C(=O)N(Cc3ccccc3C(F)(F)F)[C@H]2c2ccc(CO)cc2)cc1`, the values for the composite z-score in experiment [1] and in experiment [2] were -0.251 (inactive) and 0.766, respectively. Besides, the z-score was -0.756 in experiment [3], -3.85 (inactive) in experiment [4], 0.239 (inactive) in experiment [5] and 0.61 (inactive) in experiment [6].

Take `CCOC(=O)C[C@H]1[C@H](OC(=O)Cc2ccc3c(c2)OCO3)[C@@H](NC(=O)c2ccccc2)c2cc(OCCCO)ccc2N1C(=O)c1ccc2ccccc2n1`: the composite z-score in experiment [1] was -0.263 (inactive); in experiment [2], -0.101. Also, the z-score is 0.93 in experiment [3], -3.68 (inactive) in experiment [4], -0.467 (inactive) in experiment [5] and -0.259 (inactive) in experiment [6].

Turning to `CC1(C)[C@@H]2CC(C(O)C3C=CC4C(=O)N(c5ccccc5)C(=O)C4N3Nc3ccccc3F)=C[C@@H]1C2` (some centres not stated), the composite z-score was 0.572 (inactive) in experiment [1] and 0.458 in experiment [2]. The z-score was -0.59 in experiment [3], -2.4 (inactive) in experiment [4], 0.498 (inactive) in experiment [5] and 0.749 (inactive) in experiment [6].

Take `[N-]=[N+]=NCc1ccccc1[C@H]1OC(c2ccc(OCCCO)cc2)=N[C@@]1(Cc1ccccc1)C(N)=O`: the composite z-score is 1.78 (inactive) in experiment [1] and 0.852 in experiment [2]. Moreover, the z-score in experiment [3] is -0.676; in experiment [4] it was -3.61 (inactive); in experiment [5] it was -0.441 (inactive); in experiment [6], -0.189 (inactive).

Regarding `[N-]=[N+]=NCc1ccccc1C[C@]1(C(=O)NCCN2CCOCC2)N=C(c2ccc(OCCCO)cc2)O[C@H]1c1ccccc1`, the composite z-score in experiment [1] is 0.786 (inactive); in experiment [2], 0.817. In addition, the z-score in experiment [3] was -2.42; in experiment [4], -6.23 (inactive); in experiment [5] it was 0.0479 (inactive); in experiment [6] it was 0.228 (inactive).

With `C=CCC(OC(C)=O)[C@@H]1[C@@H](N(Cc2cccc3ccccc23)C(=O)c2ccc(C)cc2)c2cc(OCCCO)ccc2N1C(=O)c1ccc2ccccc2c1` (some centres not stated), the results for the composite z-score in experiment [1] and in experiment [2] were 0.591 (inactive) and 0.52, respectively. The z-score is -2.2 in experiment [3], -0.0802 (inactive) in experiment [4], -0.995 (inactive) in experiment [5] and -0.761 (inactive) in experiment [6].

Take `COCCOC(=O)N1C(=O)[C@@]2(c3cc(C#CCNC(N)=O)ccc31)[C@H](c1ccc(OCCO)cc1)N1[C@H](c3ccccc3)[C@H](c3ccccc3)OC(=O)[C@H]1[C@@H]2C(=O)N1CCN(c2ncccn2)CC1`: the composite z-score in experiment [1] was -0.299 (inactive); in experiment [2], 0.245. Besides, the z-score in experiment [3] was -1.91; in experiment [4], 0.513 (inactive); in experiment [5] it was -0.117 (inactive); in experiment [6], -0.434 (inactive).

Take `COc1ccc([Si](C)(C)[C@H]2[C@H](CCO)O[C@@]3(C(=O)N(Cc4cccc(N5CCOC5=O)c4)c4ccccc43)[C@@H]2C)cc1`: the composite z-score in experiment [1] is 0.154 (inactive); in experiment [2] it was 0.687. Besides, the z-score was -2.79 in experiment [3], -4.21 (inactive) in experiment [4], -1.12 (inactive) in experiment [5] and -0.5 (inactive) in experiment [6].

For `CCCC[C@H]1OB(O)C[C@H]2C1=C(COc1ccccc1)Cn1c(=O)n(-c3ccccc3)c(=O)n12`, the composite z-score in experiment [1] was 1.9 (inactive); in experiment [2] it was 0.286. Moreover, the z-score was -0.902 in experiment [3], -7.43 (inactive) in experiment [4], -0.309 (inactive) in experiment [5] and -0.247 (inactive) in experiment [6].

Consider `C=CCNC(=O)[C@H]1[C@@H]2C(=O)O[C@@H](c3ccccc3)[C@@H](c3ccccc3)N2[C@@H](c2ccc(O)cc2)[C@]12C(=O)N(C(=O)OCCOC)c1ccc(C#CC3(O)CCCCCC3)cc12`, for which the values for the composite z-score in experiment [1] and in experiment [2] were 1.44 (inactive) and 0.842, respectively. The z-score in experiment [3] was 0.351; in experiment [4] it was -2.42 (inactive); in experiment [5], -0.213 (inactive); in experiment [6], 0.382 (inactive).

In the case of `CC(C)C(CO)N1C(=O)[C@@H]2[C@H]3C(=O)OCC=C[C@H]3OC23C=CCN(Cn2nnc4ccccc42)C(=O)[C@@H]13` (some centres not stated), the composite z-score was -0.406 (inactive) in experiment [1] and -0.705 in experiment [2]. For the same molecule, the z-score in experiment [3] is -0.229; in experiment [4] it was -3.05 (inactive); in experiment [5], 0.123 (inactive); in experiment [6], 0.11 (inactive).

`COC(=O)[C@@]1(Cc2ccc(F)cc2)[C@H]2c3cc(C(=O)N(C)C)n(CCSCCO)c3C[C@H]2CN1C(=O)c1ccccc1`: the composite z-score in experiment [1] was 0.235 (inactive); in experiment [2], 0.0692. The z-score is -0.404 in experiment [3], -4.76 (inactive) in experiment [4], 0.511 (inactive) in experiment [5] and 0.469 (inactive) in experiment [6].

As for `C=CCC(OC(C)=O)[C@@H]1[C@@H](N(Cc2cccc3ccccc23)C(=O)Cc2ccc(F)cc2)c2cc(OCCCO)ccc2N1C(=O)Cc1ccc(OC)cc1` (some centres not stated), the composite z-score in experiment [1] was -0.51 (inactive); in experiment [2], -0.189. Also, the z-score is -1.64 in experiment [3], -0.902 (inactive) in experiment [4], -0.0456 (inactive) in experiment [5] and -0.301 (inactive) in experiment [6].

`COc1cccc(C[C@H]2C[C@@H](CO[Si](C(C)C)(C(C)C)C(C)C)N3C(=O)[C@]4(C(C)=O)O[C@]23[C@H]2C(=O)N(C)C(=O)[C@H]24)c1`: the composite z-score in experiment [1] is 0.0522 (inactive); in experiment [2], 0.459. The z-score in experiment [3] is -0.281; in experiment [4], -3.12 (inactive); in experiment [5] it was 0.527 (inactive); in experiment [6], 0.139 (inactive).

Regarding `C=CCC(OC(C)=O)[C@@H]1[C@@H](N(Cc2ccc(-c3cccc(C(F)(F)F)c3)o2)C(=O)c2cccc3ccccc23)c2cc(OCCCO)ccc2N1C(=O)c1ccc(-c2ccccc2)cc1` (some centres not stated), the composite z-score in experiment [1] is -0.0517 (inactive); in experiment [2], -0.131. Further, the z-score in experiment [3] was -3; in experiment [4], -2.39 (inactive); in experiment [5] it was -0.403 (inactive); in experiment [6] it was -0.16 (inactive).
